According to PubChem BioAssay AID1159580 (chemical genetic matrix, 2015):
Hit rate of the full screen: of about 5,500 compounds, about 2,000 (36%) were called active. About 18% were inconclusive and are not listed. Cut-off read from the data, not from the text of the source: active = normalized growth mostly below about 0.91 (no sharp cut-off); inconclusive = no clear call, values can overlap the other calls; inactive = mostly above about 0.92. Some of the results follow.

Assay: chemical genetic growth profiling, strain panel (AID 1159580);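 note: tested at 20 µM; growth read once vehicle control cultures reached saturation at 30 °C; 1 = growth at the plate median or of vehicle wells; lower values mean less growth of the strain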
Settings: S. cerevisiae deletion strains, growth OD

Measured: normalized growth

O=c1cc(-c2ccc(O)cc2)oc2ccc(O)cc12
inactive: locus YAL021C, strain ccr4, hits give low values 0.99 | locus YAL026C, strain drs2, hits give low values 0.956 | locus YAL030W, strain snc1, hits give low values 0.972 | locus YBL061C, strain skt5, hits give low values 0.964 | locus YBR009C, strain hhf1, hits give low values 0.936 | locus YBR023C, strain chs3, hits give low values 0.987 | locus YBR171W, strain sec66, hits give low values 0.981 | locus YBR231C, strain swc5, hits give low values 0.979 | locus YBR279W, strain paf1, hits give low values 0.978 | locus YCL011C, strain gbp2, hits give low values 0.949 | locus YCL016C, strain dcc1, hits give low values 0.981 | locus YCL061C, strain MRC1, hits give low values 0.987 | locus YCL069W, strain vba3, hits give low values 0.98 | locus YCR088W, strain abp1, hits give low values 0.977 | locus YDL005C, strain med2, hits give low values 0.969 | locus YDL040C, strain nat1, hits give low values 0.985 | locus YDR001C, strain nth1, hits give low values 0.97 | locus YDR069C, strain doa4, hits give low values 0.922 | locus YDR137W, strain rgp1, hits give low values 0.96 | locus YDR159W, strain sac3, hits give low values 0.954 | locus YDR195W, strain ref2 0.943 | locus YDR297W, strain sur2, hits give low values 0.958 | locus YDR334W, strain swr1, hits give low values 0.976 | locus YDR335W, strain msn5, hits give low values 0.979 | locus YDR392W, strain spt3, hits give low values 0.935 | locus YEL003W, strain gim4, hits give low values 0.97 | locus YEL037C, strain rad23, hits give low values 0.971 | locus YEL061C, strain CIN8 (second series), hits give low values 0.952 | locus YER015W, strain faa2, hits give low values 0.997 | locus YER016W, strain bim1, hits give low values 0.983 | locus YER111C, strain swi4, hits give low values 0.973 | locus YER155C, strain BEM2 (second series), hits give low values 0.963 | locus YFR010W, strain ubp6, hits give low values 0.938 | locus YGL167C, strain pmr1, hits give low values 0.949 | locus YGL173C, strain kem1, hits give low values 0.961 | locus YGL227W, strain vid30, hits give low values 0.96 | locus YGL240W, strain doc1, hits give low values 0.964 | locus YGL253W, strain hxk2, hits give low values 0.992 | locus YHR013C, strain ard1, hits give low values 0.938 | locus YHR027C, strain rpn1, hits give low values 0.962 | locus YHR030C, strain SLT2, hits give low values 0.989 | locus YHR079C, strain IRE1, hits give low values 0.992 | locus YHR142W, strain chs7, hits give low values 0.976 | locus YJL092W, strain hpr5, hits give low values 0.984 | locus YJL095W, strain BCK1 (second series), hits give low values 0.978 | locus YJL095W, strain BCK1, hits give low values 1 | locus YJL115W, strain asf1, hits give low values 0.978 | locus YJL129C, strain trk1, hits give low values 0.942 | locus YJL154C, strain vps35, hits give low values 0.991 | locus YJL164C, strain tpk1, hits give low values 0.958 | locus YJL166W, strain qcr8, hits give low values 0.977 | locus YJL187C, strain SWE1, hits give low values 0.973 | locus YJR066W, strain TOR1, hits give low values 0.933 | locus YKL160W, strain elf1, hits give low values 0.987 | locus YKR026C, strain gcn3, hits give low values 0.963 | locus YKR091W, strain srl3, hits give low values 0.984 | locus YLL001W, strain dnm1, hits give low values 0.964 | locus YLL026W, hits give low values 0.986 | locus YLL041C, strain sdh2, hits give low values 0.995 | locus YLR027C, strain aat2, hits give low values 0.971 | locus YLR113W, strain HOG1, hits give low values 0.951 | locus YLR221C, strain rsa3, hits give low values 0.988 | locus YLR258W, strain gsy2, hits give low values 0.977 | locus YLR262C, strain YPT6 (second series), hits give low values 0.959 | locus YLR320W, strain mms22, hits give low values 0.964 | locus YLR342W, strain FKS1, hits give low values 0.97 | locus YLR357W, strain rsc2, hits give low values 0.982 | locus YLR370C, strain arc18, hits give low values 0.947 | locus YLR384C, strain iki3, hits give low values 0.969 | locus YML120C, strain ndi1, hits give low values 0.956 | locus YMR058W, strain fet3, hits give low values 0.961 | locus YMR125W, strain sto1, hits give low values 0.947 | locus YMR129W, hits give low values 0.973 | locus YMR205C, strain PFK2, hits give low values 0.946 | locus YMR231W, strain pep5, hits give low values 0.974 | locus YNL071W, strain lat1, hits give low values 0.984 | locus YNL183C, strain NPR1, hits give low values 0.932 | locus YNL209W, strain ssb2, hits give low values 0.975 | locus YNL248C, strain rpa49, hits give low values 0.988 | locus YNL322C, strain KRE1 (second series), hits give low values 0.97 | locus YNR049C, strain mso1, hits give low values 0.989 | locus YOR001W, strain rrp6, hits give low values 0.991 | locus YOR070C, strain gyp1, hits give low values 0.988 | locus YOR080W, strain dia2, hits give low values 0.967 | locus YOR083W, strain WHI5, hits give low values 0.918 | locus YOR106W, strain vam3, hits give low values 0.974 | locus YOR231W, strain MKK1, hits give low values 0.968 | locus YOR265W, strain rbl2, hits give low values 0.961 | locus YOR270C, strain vph1, hits give low values 0.919 | locus YOR290C, strain snf2, hits give low values 0.943 | locus YPL051W, strain arl3, hits give low values 0.971 | locus YPL078C, strain atp4, hits give low values 0.987 | locus YPL106C, strain sse1, hits give low values 0.888 | locus YPL240C, strain hsp82, hits give low values 0.981 | locus YPL256C, strain CLN2, hits give low values 0.973
